Compounds with a hit are over-represented: about 2.1% of the library has one in this group of screens.
TDP43 rescue = qHTS of TDP-43 Inhibitors | AID 652104, 2013 | Potency, µM (top dose mostly 46.1 µM), inactives show top-dose growth rescue (activation), most hits filed as activators | TDP-43 expressing yeast growth rescue, BacTiter-Glo, 24 h | hit rate 1.8% among 410,000; note: % of control where 0% means no effect; nearly all actives have a fitted effect of over 50% in size
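Luminescence from BacTiter-Glo reports growth of TDP-43-expressing yeast after 24 hr at 30 deg C with compound. Cells were raffinose-pregrown to mid-log, then seeded in galactose medium at OD600=0.02.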
FUS suppressor = qHTS for Suppressors of FUS Proteinopathy: Primary screen using FUS-linked yeast assay. S. cerevisiae FUS-expressing, growth rescue, OD600, 24 h. Potency, µM (doses to about 76.6 µM), most hits filed as activators. AID 1347120, 2019. hit rate 0.24% among 390,000;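 note: plate controls were DMSO vehicle for no effect and reference control for full effect; nearly all actives have a fitted effect of over 55% in size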
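Yeast expressing FUS under galactose induction, OD 0.005 in 2% galactose medium; compounds in a dilution series, 24 h at 30C. Growth rescue by absorbance at 600 nm; CP55940 positive control, DMSO negative.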
aSyn yeast inh = qHTS of alpha-syn Inhibitors; Yeast expressing alpha-synuclein, growth rescue, BacTiter-Glo, 24 h; Potency, µM (series often up to 46.1 µM), without a hit: at the top dose growth rescue (activation), hits mostly activators; hit rate 0.14% among 370,000; note: % of control where 0% means no effect; nearly all actives have a fitted effect of over 65% in size
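Readout is rescue of growth in alpha-synuclein-expressing yeast, so inhibitors of toxicity appear as activators. Growth after 24 hr at 30 deg C in galactose medium is quantified by luminescence.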
Abeta yeast res = qHTS for compounds that reverse cellular toxicity of Amyloid beta (A-beta) peptide in yeast: Primary Screen. yeast expressing A-beta42, growth rescue, OD600, 48 h; response scale: 0% DMSO, 100% iron-clioquinol control. Potency, µM (titrated, usually from 46.1 µM), usual class: activators. hit rate 0.063% among 410,000. AID 1347071, 2019; note: nearly all actives have a fitted effect of over 55% in size
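Yeast growth medium received pinned compounds, then yeast cells expressing toxic A-beta were added; plates incubated at 30 C for 48 hr. Growth read as absorbance at 600 nm, normalized to DMSO and equimolar FeCl3 plus clioquinol controls.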
Starred values were filed as active, the others as inactive; i = inactive; ? = inconclusive; nt = no result shown; [ ] = another dose, or the depositor's remark. Calls come from the whole dose curve; as a rule, active = well fitted curve in the direction sought with a large enough effect; inconclusive = small, poorly fitted or top-dose-only effect, or another doubt; inactive = no such curve, though single readings can be large; an effect the other way counts as inactive or inconclusive. Potency is the fitted concentration of half-maximal effect.

SMILES | TDP43 rescue | FUS suppressor | aSyn yeast inh | Abeta yeast res
CCn1c(SCc2ccc(C(C)(C)C)cc2)nnc1-c1ccc(C(C)(C)C)cc1 | nt | i | nt | nt
CCOC(=O)c1ccccc1NC(=O)COC(=O)c1cc([N+](=O)[O-])ccc1N1CCOCC1 | 18µM* | i | 4% | i
O=[N+]([O-])c1ccc(/C=C2\C=C(C(O)c3ccc([N+](=O)[O-])cc3)c3ccccc32)cc1 (stereo not given) | nt | nt | 13% | nt
O=C(O)c1cccc(-c2csc(C(O)c3ccc(F)cc3)n2)c1 (stereo not given) | 11% | i | 1% | i
Cc1ccc(-c2cc(C(=O)NN=Cc3ccc(F)cc3)[nH]n2)cc1C | nt | i | nt | nt
COc1ccc(C(=O)c2cc([N+](=O)[O-])ccc2N2CCOCC2)cc1 | 6% | nt | 23% | ?
COc1ccc(CNC(=O)c2sc(=O)n(Cc3ccccc3OC)c2C)cc1 | 25µM* | i | 9% | i
O=C(CNC(=S)NC(=O)c1cccs1)c1ccccc1 | 21% | i | -7% | i
Cc1ccc(-c2ccc(/C=C(\C#N)C(N)=S)n2C)cc1 | 0% | i | -5% | i
O=C(/C=C/c1c(F)cccc1Cl)c1ccc(O)cc1 | 7.9µM* | i | ? | ?
COc1ccc(-c2nnc(SC)o2)c(OC)c1 | -18%[0.397 µM] | i | 1% | i
COc1ccc(-n2c(SCC(=O)NNC(=S)Nc3ccccc3)nc3ccccc3c2=O)cc1 | nt | i | nt | nt
CCCC(=O)N1CCC1(C)C(=O)Nc1ccc(-n2cccc2)cc1 (stereo not given) | 20µM* | i | 3% | i
COCCNC(=S)N/N=C(\C)c1ccc2cc(OC)ccc2c1 | 7% | i | -9% | i
Cc1ccc2nc(-c3ccccc3)c(CN3CCN(c4ccccc4F)CC3)n2c1 | 6% | i | 9% | i
Cc1onc(-c2ccccc2Cl)c1C(=O)Nc1ccc(Br)cc1 | 11µM* | i | 2% | i
O=C(CSc1nccn1Cc1ccc(F)cc1)Nc1ccc2c(c1)OCCO2 | 15% | i | nt | i
Cc1nc2cc(Cl)ccc2n1-c1ccccc1 | 13µM* | i | -2% | i
COc1ccc(-n2c(SCc3nc4ccccc4[nH]3)nc3ccccc3c2=O)cc1 | nt | 35µM* | nt | nt
O=C(Nc1cccc(-c2csc(Nc3cccc(C(F)(F)F)c3)n2)c1)c1ccccc1 | 18µM* | i | -23% | i
O=C(C1CCCCC1)N1CCN=C1SCc1cccc([N+](=O)[O-])c1 | 18µM* | i | -14% | i
O=C(Nc1nc(-c2ccccc2)cs1)c1cccs1 | 13µM* | i | -30% | i
c1ccc(-c2nc(-n3ccnc3)nc(-n3ccnc3)n2)cc1 | ? | i | nt | i
CCN(CC)c1ccc(C2Nc3ccccc3-c3cc(C)nn32)cc1 (stereo not given) | ? | i | nt | i
CCNC(=S)Nc1ccc2c(c1)oc1ccccc12 | ? | i | -14% | 10µM*
SMILES | TDP43 rescue | FUS suppressor | aSyn yeast inh | Abeta yeast res
S=C(NCCSCc1ccc(Cl)cc1Cl)Nc1ccccc1 | 16µM* | i | 6% | i
O=C(O)c1ccc(-c2ccc(O)c(F)c2)cc1 | 16µM* | i | 12% | i
Cc1cccc(-c2nc(CSCC(=O)NCCc3ccc(Cl)cc3)c(C)o2)c1 | 25µM* | ? | nt | i
O=C(COC(=O)c1cccs1)Nc1ccccc1[N+](=O)[O-] | 5% | i | -12% | ?
CSc1ccccc1NC(=S)NC1CCCC1 | 27% | i | 2% | ?
C=CCn1c(SCC(=O)OC(C)C)nnc1-c1ccc(C)cc1 | nt | i | nt | nt
Cc1ccc2nc(N3CCN(c4ccccc4F)CC3)c(C=O)c(=O)n2c1 | 16µM* | i | 1% | i
CCCn1c(NC(=O)c2ccc(Br)cc2)nc2ccccc21 | -6% | i | 2% | i
COc1ccc([C@H]2CC(=O)C=C(c3cccc(Br)c3)C2)cc1 | 22µM* | i | ? | i
COc1ccc(-c2nc(SCc3ccccc3)n(S(C)(=O)=O)n2)cc1 | 2.8µM* | i | nt | i
COC(=O)[C@]12C[C@H](CC(=O)NCCCN3CCCC3=O)C(=O)N(Cc3ccc4c(c3)OCO4)C1=C[C@H](C(C)C)O[C@@H]2C1CC1 | nt | i | nt | nt

Screening results from PubChem.
